# Data reported in PubChem BioAssay (NCI).
# This is part of a sample that, as a whole, favours compounds with a hit. Of some 83,000 tested, about 20% had one in any assay.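 The test compound was applied at a single concentration to cells in 96-well plates for 48 hours, and percent growth was recorded.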 Unmarked numbers belong to inactive results. The source made the active and inactive calls. Rule for the calls: active = growth percent below 10; inactive = the rest.
# How the values were obtained:
# Experiment in all cases: NCI-60 one-dose screen, 48 h (100 = growth as untreated, 0 = no growth, -100 = all killed)
# Settings in all cases: 10 µM unless noted
# [1] = tested on: T-47D breast
# [2] = tested on: BT-549 breast
# [3] = tested on: MDA-MB-435 melanoma
# [4] = tested on: SW-620 colon
# [5] = tested on: MCF7 breast
# [6] = tested on: HCT-116 colon
# [7] = tested on: HCC-2998 colon
# [8] = tested on: KM12 colon
SMILES,growth [1],growth [2],growth [3],growth [4],growth [5],growth [6],growth [7],growth [8]
CC(C)(C)CC(C)(C)n1nnnc1C(Nc1ccccc1)c1cc2cccc3ccc4cccc1c4c32 (configuration not stated),55.7%,130%,83.6%,82.3%,61.6%,45.1%,90.8%,86.7%
COc1ccc(-c2nc3cc(Cl)c(Cl)cc3n2CC(=O)N=Nc2c(O)[nH]c3ccc(Br)cc23)cc1,-52.7% (active),3.05% (active),-59.1% (active),-54.6% (active),-11.6% (active),-31.5% (active),-25.9% (active),5.77% (active)
CNC(=O)c1cc(Oc2ccc3nc(NC(=O)c4cccc(C(F)(F)F)c4)sc3c2)ccn1,96.9%,105%,95.1%,105%,85.6%,94.1%,109%,102%
CC(C)=CCC[C@](C)(O)[C@H]1CC[C@]2(C)[C@@H]1CC[C@@H]1[C@@]3(C)CCC(NC(=O)c4ccccc4C(=O)O)C(C)(C)[C@@H]3CC[C@]12C (some centres not stated),79.4%,113%,51.2%,91%,73%,86.9%,96.5%,87.9%
Oc1ccc(CSc2nnc(-c3ccc(Br)cc3)o2)c2cccnc12,28.5%,43%,29.3%,17.7%,16%,23%,44.9%,19.1%
Cc1nn(-c2ccccc2)c2nc(CCl)[nH]c(=O)c12,66%,100%,97.9%,85.1%,16.4%,24.9%,108%,53.3%
C#CCOc1ccc(C(Nc2ccc(Cl)cc2)c2nnnn2C2CCCCC2)cc1 (configuration not stated),74.4%,85.7%,98%,94.2%,75.5%,61.4%,98.7%,95.9%
CN1CCN(c2ccc(C(=O)/C=C/c3ccc(Cl)c(C(F)(F)F)c3)cc2)CC1,29.6%,109%,13.7%,1.29% (active),7.85% (active),16.1%,33.7%,27.3%
COc1cc(/C=C2\SC(=O)NC2=O)ccc1OCC(=O)Nc1ccc(C(=O)/C=C/c2cc3ccccc3nc2Cl)cc1,66.3%,72.9%,83.6%,96.6%,20.9%,-62% (active),103%,91.6%
CC(C)C[C@H]1C(=O)O[C@H](C(C)C)C(=O)N(C)[C@@H](C(C)C)C(=O)O[C@H](C(C)C)C(=O)N(C)[C@@H](C(C)C)C(=O)O[C@H](C(C)C)C(=O)N1C,6.43% (active),17.6%,21.9%,18.2%,13.8%,9.58% (active),23.1%,16.6%
Cn1cc2c(c1)-c1c(sc3nc(-c4ccc(NC(=O)Nc5cc(C(C)(C)C)on5)cc4)cn13)CC2,30.2%,71.3%,51.9%,73%,15.6%,39%,63.1%,21.7%
Cc1ccc(NC(=O)c2cc(/C=C/C(=O)NO)cc(C(F)(F)F)c2)cc1Nc1nccc(-c2cccnc2)n1,-5.93% (active),-15.3% (active),-2.82% (active),-38.8% (active),-17.5% (active),-12.9% (active),-0.0369% (active),16.4%
C=CCn1c(SCC(=O)Nc2cccc(C(=O)/C=C/c3ccccc3Cl)c2)nc2ccccc2c1=O,74.5%,99.7%,89.1%,67.2%,24.4%,-86.9% (active),100%,80.2%
Cc1ccc(Cc2cnc(NC(=O)/C(C#N)=C/c3ccc(-c4ccc(Cl)cc4)o3)s2)cc1,64.7%,96.7%,94.4%,93.9%,81.8%,88.9%,103%,90.4%
CCN(CC)CCCC(C)NCC(=O)NC(c1ccc2c(c1)OCO2)c1cc(Cl)c2cccnc2c1O (configuration not stated),40.1%,79%,8.56% (active),24.2%,7.35% (active),7.29% (active),-11.4% (active),9.46% (active)
COc1ccc2oc3c4[nH]c5ccccc5c4c4c(c3c2c1)C(=O)N(O)C4=O,97.7%,104%,106%,92.1%,90.3%,104%,101%,101%
C=C(C)C(=O)O[C@H]1C[C@@]2(C)OC(=CC2=O)[C@H](C)[C@H](O)[C@H]2OC(=O)C(=C)[C@@H]21,22.2%,68.9%,76.3%,17.3%,22.1%,33.4%,114%,84.1%
COc1cc2c3c(n(CCCNCC4CC4)c(=O)c2cc1OC)-c1cc2c(cc1C3=O)OCO2,50.6%,66.1%,65%,-20.1% (active),-77.4% (active),-85.1% (active),69.1%,65.1%
CN(C)CCn1c2ccc(N)cc2c2nc3ccccc3nc21,36.4%,85.5%,38.4%,17.1%,9.61% (active),11.3%,45.9%,38.5%
COc1cc(C(=O)C[n+]2ccc3ccccc3c2)cc(OC)c1OC,96.3%,107%,100%,94%,96.3%,95.9%,103%,96.1%
CN1C(=O)N(C)C2C1NN=c1s/c(=C\c3ccccn3)c(=O)n12 (configuration not stated),108%,99.2%,88.5%,99.3%,91.9%,108%,104%,91.6%
CCOC(=O)c1c(NC(=O)c2cccc(C(F)(F)F)c2)sc2c(CN3CCN(C)CC3)c(O)ccc12,21%,102%,-81.5% (active),-66.4% (active),-85.4% (active),-82.6% (active),-36.6% (active),-75.2% (active)
CS(=O)c1nccc(-c2c(-c3ccc(F)c(OCCc4ccc(F)cc4)c3)nc3sccn23)n1 (configuration not stated),-41.9% (active),92.8%,99.5%,-5.23% (active),-46.4% (active),-59.9% (active),17.8%,78.3%
Cc1cc(=O)n2nc(-c3c[nH]c4ccccc34)sc2n1,92.2%,108%,103%,94.4%,73.2%,109%,107%,101%
CS(=O)c1nccc(-c2c(-c3ccc(F)c(OCCc4ccccc4)c3)nc3sccn23)n1 (configuration not stated),15.2%,120%,111%,80.5%,-1.77% (active),63.2%,58.6%,89.2%
O=C1[C@H]2Cc3c([nH]c4ccccc34)[C@@H](c3ccc(Cl)cc3)N2C(=O)CN1C1CCN(Cc2c(Cl)cccc2Cl)CC1,84.8%,97.2%,97.1%,106%,87%,87.9%,101%,87.9%
COc1ccc(C(=O)n2cc(C=O)c3ccccc32)cc1,106%,100%,88.8%,90%,82.1%,91.3%,104%,102%
Cc1cc(F)cc(NS(=O)(=O)c2ccc(-c3cnc(C4CC4)o3)cc2)c1,26.7%,48.8%,-20.9% (active),24.7%,21.4%,19.5%,24.9%,18.3%
Nc1ccc(-c2nnc(SCc3ccc(O)c4ncccc34)n2-c2ccccc2)cc1,15.2%,18.5%,14.8%,19.2%,5.58% (active),8.87% (active),29.1%,17.8%
